Compound activity (PubChem BioAssay)
VDR inh = vitamin D3 receptor (human) inhibition. P11473. Potency, µM, for the others: max response, negative = inhibition, hits mostly inhibitors. 0.93% of 400,000 active. VDR-SRC2-3 peptide fluorescence polarization, 2 h; also: potency is read from the fitted curve at half-maximal effect; % is scaled to controls: 0 for no effect and ±100 for the full control effect
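After 23 nl compound addition and a short centrifugation, plates sat for 2 hours at ambient temperature; polarization of fluorescence then indicated loss of VDR binding to peptide SRC2-3.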
TSHR antagonist = antagonists of human thyroid stimulating hormone receptor. TSHR-expressing cells, TSH-stimulated cAMP HTRF, 2 h; stronger effect = lower value. P16473. 0.2% of 330,000 active. AID 504810. activity change, negative = inhibition, % at 11.5 µM;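 active = activity change below a set negative limit, meaning inhibition stronger than a set level, cut at about -70% in these data; inconclusive = activity change between two set negative limits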; also: % is scaled to controls: 0 for no effect and ±100 for the full control effect
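Cell-based HTRF cAMP assay; TSHR cells + compound, TSH EC80 (4nM final), 2 h, 37 deg C. Lysis with anti-cAMP cryptate and cAMP-d2, 30 min RT, read 665/620 nm.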
Vif-APOBEC3G blk = blocks the Vif interaction with human APOBEC3G; Q9HC16; HeLa A3G-eYFP + Vif (tagged APOBEC3G with the HIV-1 protein that degrades it), YFP fluorescence, overnight; Potency, µM (highest dose often 46.1 µM), for inactives: at the top dose activity, negative = active, most hits filed as inhibitors; 0.076% of 410,000 active; AID 602310; also: potency is read from the fitted curve at half-maximal effect; % is scaled to controls: 0 for no effect and ±100 for the full control effect; nearly all actives have a fitted effect of over 60% in size
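Read-out is eYFP fluorescence (Ex 488/Em 500-530) from Vif-expressing HeLa A3G-eYFP cells; more signal means A3G escaped Vif-mediated degradation. Cells plated overnight, compound pinned in, incubated overnight at 37 deg C.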
PLK1 PBD block = blocks phosphopeptide binding to human PLK1 polo-box domain. Plk1 PBD binding of FITC phosphopeptide, fluorescence polarization. P53350. AID 720504. Potency, µM, without a hit: max response, negative = inhibition, usual class: inhibitors. 2.8% of 360,000 active; also: potency is read from the fitted curve at half-maximal effect; series mostly up to about 57 µM; % is scaled to controls: 0 for no effect and ±100 for the full control effect; nearly all actives have a fitted effect of over 65% in size
Target sequence (P53350 whole entry, looked up, the tested form may be a part): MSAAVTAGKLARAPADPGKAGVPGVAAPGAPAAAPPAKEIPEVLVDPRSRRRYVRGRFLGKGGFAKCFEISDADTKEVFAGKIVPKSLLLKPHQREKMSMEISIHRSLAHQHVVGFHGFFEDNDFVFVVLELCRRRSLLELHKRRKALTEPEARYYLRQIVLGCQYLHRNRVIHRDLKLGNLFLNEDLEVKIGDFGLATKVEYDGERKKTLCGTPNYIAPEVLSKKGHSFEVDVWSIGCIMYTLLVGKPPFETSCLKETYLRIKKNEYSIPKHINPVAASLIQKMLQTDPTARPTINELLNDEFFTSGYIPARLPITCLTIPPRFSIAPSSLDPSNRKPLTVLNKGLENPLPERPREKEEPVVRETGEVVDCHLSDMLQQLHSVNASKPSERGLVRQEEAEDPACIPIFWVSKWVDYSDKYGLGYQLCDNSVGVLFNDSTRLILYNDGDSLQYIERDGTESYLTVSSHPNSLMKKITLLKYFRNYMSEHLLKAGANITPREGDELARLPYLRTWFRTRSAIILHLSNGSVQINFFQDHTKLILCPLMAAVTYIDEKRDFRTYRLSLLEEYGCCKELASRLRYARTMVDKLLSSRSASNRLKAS
Vif-A3F inh = blocks the Vif interaction with APOBEC3F. Potency, µM (series often up to 46.1 µM), for the others: top-dose activity, negative = active. 0.2% of 390,000 active. HeLa A3F-eYFP + Vif (tagged APOBEC3F with the HIV-1 protein that degrades it), YFP fluorescence increase. AID 602313; also: potency is read from the fitted curve at half-maximal effect; % of control where 0% means no effect; nearly all actives have a fitted effect of over 65% in size
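Fluorescence increase (Ex 488/Em 500-530) after overnight compound treatment at 37 deg C flags inhibition of Vif-driven A3F-eYFP loss in stable HeLa A3F-eYFP/Vif cells seeded overnight beforehand.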
The depositor's hits bear a star; ? = inconclusive; . = not tested or not shown. An excerpt weighted towards active compounds, which were near 3.1% of everything screened. Unless noted, calls follow the shape of the dose curve; as a rule, active = well fitted curve in the direction sought with a large enough effect; inconclusive = small, poorly fitted or top-dose-only effect, or another doubt; inactive = no such curve, though single readings can be large; an effect the other way counts as inactive or inconclusive.

SMILES	VDR inh	TSHR antagonist	Vif-APOBEC3G blk	PLK1 PBD block	Vif-A3F inh
c1ccc(Cc2nnc3sc(Nc4ccccc4)nn23)cc1	1%	0	2%	-2%	1%
COc1ccc(N(Cc2ccccc2)C(=O)c2nc(S(C)(=O)=O)ncc2Cl)cc1	?	.	-30%	.	6%
O=C(Nc1ccc(Br)cn1)c1cnn2c1NC(=C1CC1)C=C2C(F)F	.	.	0%	.	.
Nc1c(C(=O)Nc2ccccc2F)sc2nc(-c3ccco3)ccc12	6%	-14	?	?	22µM*
O=C(O)c1ccc(N/N=C/c2ccc(-c3cc(Cl)ccc3Cl)o2)cc1	?	-7	4%	21µM*	-8%
Cc1[nH]n(-c2ccccc2)c(=O)c1N=Nc1c(O)cc(S(=O)(=O)N(C)C)c2ccccc12	13%	?	0%	30µM*	1%
CCN(CC)S(=O)(=O)c1ccc(-c2csc(C)n2)cc1	22µM*	1	3%	9.5µM*	-2%
Cc1ccc(-c2cc(-c3ccccc3Cl)[nH]n2)c(O)c1	15%	-17	-6%	1%	-5%
Oc1ccc(COC2CCN(Cc3ccccc3)C2)c2cccnc12 (stereo not drawn)	.	3	.	.	.
O=C(O)CSCc1cn2cc(Cl)ccc2n1	4%	-1	0%	0%	-10%
CCN(CC)c1ccc(/C=C2/C(=O)ON=C2C)cc1	?	-8	1%	?	?
COC(=O)c1cn(C(=O)c2cc(C)cc(C)c2)c2ccccc12	-24%	12	-4%	21µM*	-2%
Cc1ccccc1OCC(=O)N/N=C/c1ccccn1	-21%	-4	-6%	30µM*	-2%
CCOCCCNC(=O)c1c(NC(=O)c2nc(SCC)ncc2Cl)sc2c1CCCC2	.	.	-1%	.	.
O=C(NCCCc1ccncc1)C1CCC(=O)N(Cc2cccc(F)c2)C1 (stereo not drawn)	?	22	2%	30µM*	-5%
Cc1oc2c(O)c(O)ccc2c(=O)c1-c1ccccc1	6%	5	2%	-8%	5%
CC(C)(C)NC(=O)C(c1ccncc1)N(C(=O)Cn1nnc(-c2ccc(F)cc2)n1)c1ccccc1 (stereo not drawn)	?	24	-2%	27µM*	-11%
CC(=O)N1CCN(C(=S)c2ccc(N(C)C)cc2)CC1	-13%	14	-1%	21µM*	-3%
COc1ccc(S(=O)(=O)NC2CC2)cc1C(=O)N1CCOCC1	?	5	3%	7.5µM*	-24%
CCOC(=O)c1c(NC(=O)COc2ccc(Cl)cc2C)sc2c1CCCCC2	?	.	0%	.	0%
C=CCn1c(N)c(C(=O)N2CCOCC2)sc1=S	-6%	-1	-1%	?	-15%
Cc1cc(O)c(C(c2ccc(F)cc2)N2CCN(c3ccccc3)CC2)c(=O)n1Cc1ccco1 (stereo not drawn)	-13%	.	0%	.	10%
Cc1ccc(S(=O)(=O)N2CCN(c3nc(-c4cccs4)nc4ccccc34)CC2)c(C)c1	-1%	.	.	.	.
Cc1cccc(N2C(=O)N(Cc3ccc(C(C)(C)C)cc3)c3ccccc3S2(=O)=O)c1	11%	.	2%	.	0%
CCOC(=O)c1cc(-c2ccccc2)sc1NC(=O)CC	?	14	-4%	21µM*	-13%
SMILES	VDR inh	TSHR antagonist	Vif-APOBEC3G blk	PLK1 PBD block	Vif-A3F inh
CN(C1CCCCC1)S(=O)(=O)c1ccc(=S)[nH]c1	50µM*	-1	3%	21µM*	1%
O=[N+]([O-])c1ccc(S(=O)(=O)NN=Cc2ccc(Cl)c(Cl)c2)cc1	50µM*	.	2%	11µM*	-18%
CCN1CCN(C(=S)c2ccc(OCC(=O)NCc3ccccc3)cc2)CC1	?	-6	2%	11µM*	4%
O=C(c1ccccc1)C1C(=O)c2ccccc2C1=O	-3%	-6	?	-17%	35µM*
NC(=O)C1CCN(c2nc(-c3ccc4c(c3)OCO4)cs2)CC1	.	19	.	.	.
Cc1nc([N+](=O)[O-])cn1CC(=O)c1ccc2c(c1)OCCO2	.	.	-1%	.	.
Cc1nc(NS(=O)(=O)c2ccccc2)sc1NC(=O)OCCN(C)C	16%	1	-1%	21µM*	3%
COc1ccc(-n2nc(C(=O)NCC(=O)N3CCOCC3)c3ccccc3c2=O)c(OC)c1	-11%	2	-3%	2%	-12%
O=C(NCC1CCCO1)c1ccc2c(c1)N(Cc1ccccc1)C(=O)CS2=O (stereo not drawn)	?	13	-5%	7.5µM*	-9%
